Structures are written as SMILES. In all, about 65,000 compounds went through this assay and about 2,100 (3.2%) showed an effect of 50% or more. The median lay at about -52%. What follows is part of a selection rich in strong results, with near analogues and random picks from the rest.

For the assay, the system named is Plasmodium falciparum. Briefly: Screen against P. falciparum Asexual Blood Stage (ABS), at 5uM. The format is functional, Dd2. Particulars: tested at 5 uM.
Regarding `CC(=O)N1CCCC(c2nc(N(C)C)ncc2-c2cccc(F)c2)C1` (stereo unspecified), the INHIBITION is recorded as -1.35%.

Take `COc1ncc(CN2C[C@@H]3C[C@@H](O)CN3C[C@@H]2Cc2ccccc2)cn1`: the INHIBITION was -117%.

With `CCOC(=O)[C@]12CCCN(Cc3cccs3)C[C@H]1CN(C(C)C)C2`, the INHIBITION is reported as 9.63%.

As to `CNC(=O)c1cn2cc(-c3ccc(F)cc3)n(CC=C(C)C)c(=O)c2n1`, the INHIBITION was determined as 39.1%.

Regarding `c1coc(CN2CCC3(CCOCC3COCC3CC3)CC2)c1` (stereo unspecified), the INHIBITION is 62.3%.

In the case of `CCOc1cc(Cl)c(CN2CCC3(CCCNC3=O)C2)cc1OC` (stereo unspecified), the INHIBITION was -15.1%.

As for `CN(Cc1ccccc1-n1cccn1)c1nc(N)nc2c1CCNCC2`, the INHIBITION was -13.4%.

In the case of `COc1ccc(C2CCCCCN2CCCNS(C)(=O)=O)cc1` (stereo unspecified), the INHIBITION was determined as 59.3%.

Turning to `COc1ccc(-c2cn(CCn3c(C)cc(C)nc3=O)nn2)cn1`, the INHIBITION is given as -102%.

On to `OCc1ccccc1CNCC1CNc2ccnn2C1` (stereo unspecified), for which the INHIBITION was 2.15%.

With `CCOCC(O)c1nc2c([nH]1)CC(C)(C)CNC2=O` (stereo unspecified), the INHIBITION is -96.9%.

On to `CNc1cc2c(nn1)CCN(C(=O)c1cc(C)n(C3CC3)c1C)C2`, for which the INHIBITION is listed as -66.6%.

On to `Cc1c(C(C)NC(=O)N2CCN(C3CCCC3)CC2)cnn1C` (stereo unspecified), for which the INHIBITION was determined as -70.2%.

As to `Cc1cc2n(n1)CC(CNC1CCN(Cc3ccccn3)CC1)CN2` (stereo unspecified), the INHIBITION is on record as -50.7%.

In the case of `O=C(O)c1nnn(-c2ccccc2)c1-c1ccncc1`, the INHIBITION was -32.3%.

Take `OC[C@H]1CN(Cc2c(Cl)cncc2Cl)C[C@H]1CN1CCCCCC1`: the INHIBITION is listed as 12.6%.

With `CCCC(C)NC1CCN(c2ccc(-n3ccnc3C)cc2)CC1` (stereo unspecified), the INHIBITION worked out at 52.3%.

For the molecule `Cc1cccc(CN(Cc2ccccn2)Cc2ncc(C(C)(C)C)o2)c1`, the INHIBITION came to 60.4%.

On to `CS(=O)(=O)NC[C@]12COC[C@H]1CN(CC1CCC1)C2`, for which the INHIBITION is -40%.

`CCCn1ncc(CN2C[C@@H]3CCCN3C[C@@H]2CCSC)c1C`: the INHIBITION was 29.3%.

Consider `COCCNc1ncc(-c2cccc(OC)c2)c(-c2nccn2C)n1`, for which the INHIBITION was 69.3%.

Regarding `COCCN(C)C[C@H]1C[C@H](CO)CN(C(=O)c2ccc(=O)n(C)c2)C1`, the INHIBITION is -100%.

For the molecule `c1cc(-c2cn3nccc3nc2C2CCCCC2)nc(N2CCCC2)n1`, the INHIBITION is listed as 3.54%.

With `O=C(CCCNC(=O)c1cnccn1)Nc1ncc[nH]1`, the INHIBITION was -63.2%.

As to `CN(CC(=O)Nc1cccnc1)C1CCCN(c2cccnn2)C1` (stereo unspecified), the INHIBITION is on record as 8.25%.

Regarding `CSCCc1ccc(NC(=O)NCc2ccnc(N(C)C)c2)cc1`, the INHIBITION is on record as -46.2%.

On to `NCCc1nc(N(Cc2nccs2)C2CC2)c2ccccc2n1`, for which the INHIBITION was -53.9%.

With `CC(=O)N1CCCC(c2cccc(-n3ccnc3)n2)C1` (stereo unspecified), the INHIBITION is recorded as -75.7%.

For `Cc1noc(CS(=O)(=O)C(C)C(=O)N(C)c2ccccc2)n1` (stereo unspecified), the INHIBITION is listed as -10%.

For `Cc1cccc2cc(CO)c(N3Cc4cnc(C(C)(C)C)nc4C3)nc12`, the INHIBITION is given as 66.5%.

On to `Cc1cccc2c(CCNC(=O)NCCC[S+](C)[O-])c[nH]c12` (stereo unspecified), for which the INHIBITION stood at -85.3%.

Regarding `CC(=O)N[C@H]1CN(S(=O)(=O)N(C)Cc2ccccc2)C[C@@H]1C1CC1`, the INHIBITION is on record as -59.7%.

`CC(C)NC(=O)CCNC(=O)CCc1cc(Cl)cs1`: the INHIBITION is -9.13%.

Take `Cc1cccc(CN2C[C@@H]3CCCO[C@@H]3[C@H](Nc3ccccn3)C2)n1`: the INHIBITION was found to be 55.6%.

On to `CN(Cc1ccncc1)CC1CCCN(CCc2ccc(Cl)cc2)C1` (stereo unspecified), for which the INHIBITION was -23.8%.

As to `CC(C)N(CCNc1nc(C2CCCC2)nc2c1cnn2C)C(C)C`, the INHIBITION is recorded as 58.6%.

As to `CCC[C@@H]1CN(C(=O)c2ccccc2-c2ncc[nH]2)C[C@H]1N(C)C`, the INHIBITION is given as -80.9%.

In the case of `CCc1cc(N2CCCNCC2)n2nc(C)c(C)c2n1`, the INHIBITION is 54.5%.

For `O=C1NCC2CN(Cc3ccccc3OCc3ccccn3)CCN12` (stereo unspecified), the INHIBITION was found to be -16.2%.

As for `COc1ccc(F)c(CN2CCCC(O)(CNCc3ncc[nH]3)C2=O)c1` (stereo unspecified), the INHIBITION was -93.5%.

Regarding `N[C@H]1CN(C(=O)c2ccc(Cl)cc2O)C[C@@H]1C1CC1`, the INHIBITION is 33%.

As to `COCCN1CCOCC12CCN(c1nccs1)CC2`, the INHIBITION is recorded as -151%.

For `Cc1ccsc1C(=O)NCc1ccnc(N2CCN(C)CC2)c1`, the INHIBITION turned out to be -35%.

As to `Cc1ccc(C(=O)N2CCC3(CC2)CC(N2CCOCC2)C3)cc1`, the INHIBITION is given as -158%.

Take `CSc1ccc(CNc2n[nH]c(C)n2)cc1`: the INHIBITION is recorded as -43.7%.

Turning to `Cc1cc2n(n1)CC(CNCc1cnn(-c3ccccc3)c1)CN2` (stereo unspecified), the INHIBITION is reported as -71.4%.

Consider `Clc1ccc(CN2CCc3c(ncn3C3CC3)C2)c2ncccc12`, for which the INHIBITION was 30.3%.

In the case of `c1cncc(OCc2n[nH]c3c2CN(Cc2cccs2)C3)c1`, the INHIBITION is recorded as -109%.

As to `Cc1ccc(C(=O)O)c(N2Cc3cnc(C(C)(C)C)nc3C2)n1`, the INHIBITION is reported as -21.3%.

For `Cc1nc(-n2cnnc2)ccc1-c1cccc2c1CCNC2`, the INHIBITION is recorded as 68.7%.

With `CCOc1ccc(Cl)cc1C1CCCCN1` (stereo unspecified), the INHIBITION is on record as 68.8%.

For the molecule `COc1cc(Oc2ccc(C(F)(F)F)cn2)ccc1CN1CCCC1`, the INHIBITION is reported as 30.2%.

On to `CCOc1ccc(CNC(C)c2cccc(S(=O)(=O)NC)c2)cc1` (stereo unspecified), for which the INHIBITION is on record as 47.6%.

In the case of `O=S(=O)(Cc1ccc(F)cc1)NCc1nnc2n1CCC2`, the INHIBITION came out at -90.9%.

`CC(C)NCC1OCCc2cn(C)nc21` (stereo unspecified): the INHIBITION came out at -22.9%.

For `c1nc(N2CCCC2)cnc1C1CCNCC1`, the INHIBITION is -135%.

As for `CN(C)C(=O)c1cn2cc(-c3ccccc3Cl)n(CC3CC3)c(=O)c2n1`, the INHIBITION is listed as 37.8%.

`CCCc1ccc(OCCNCc2ccco2)c(OC)c1`: the INHIBITION came to 51.5%.

For the molecule `Cc1ccc2c(c1)C(NCc1nccn1Cc1ccccc1)CCCO2` (stereo unspecified), the INHIBITION is 35.8%.

Take `CC(C)(C)CN1CCCC12Cc1ccccc1CNC2=O` (stereo unspecified): the INHIBITION is reported as 2.53%.

Regarding `O=C(NCc1cncc2c1CCN(C1CCOCC1)C2)c1ccco1`, the INHIBITION is reported as -81.7%.

Take `COCCN1C[C@@H]2CN(c3cc(OC)ncn3)CCC[C@]2(C(=O)O)C1`: the INHIBITION is on record as -84%.

`CCOC(=O)c1ccc(S(=O)(=O)NCc2cccnc2N(C)C)cc1`: the INHIBITION came to 54.1%.

In the case of `CCCc1nc(CNCC2CCCN2c2cccnn2)cs1` (stereo unspecified), the INHIBITION was 37.5%.

Turning to `Cn1ncc2c(NC3CCC(N)CC3)nc(C(C)(C)C)nc21` (stereo unspecified), the INHIBITION is 65.3%.

With `Cc1c[nH]c(CN2CCOC(c3ccc(Cl)cc3)C2)c(C)c1=O` (stereo unspecified), the INHIBITION was -11.4%.

Regarding `O=C1CCCN1Cc1ncn2c1CN(C(=O)N1CCCC1)CCC2`, the INHIBITION was -29.5%.

On to `CCNc1ncc(CN2C[C@@H]3CC[C@H]2CN(C(=O)C2CCC2)C3)cn1`, for which the INHIBITION is reported as -47.5%.

Take `Cc1ccc(CN2CCCC3(CCCN3S(C)(=O)=O)C2)s1` (stereo unspecified): the INHIBITION is -71.7%.

As for `CC(C)Oc1ncnc2c1CCN(Cc1ccco1)CC2`, the INHIBITION is given as 61.2%.

For the molecule `Cc1nc2cc(C3CCN(Cc4cccc(F)c4F)C3)nn2c(O)c1C.O=C(O)CC(O)(CC(=O)O)C(=O)O` (stereo unspecified), the INHIBITION came out at 59.6%.
